Measured values published in PubChem BioAssay AID1159580 (chemical genetic matrix, 2015).
Several values for one entry are separate records, joined by “and”; a condition that tells them apart may be missing. Equal entries are not always repeated. About 2,000 (36%) of roughly 5,500 compounds were called active. Not shown: some 18% with an inconclusive outcome. No stated cut-off is given here; in the data, active means normalized growth mostly below about 0.91 (no sharp cut-off); inconclusive means no clear call, values can overlap the other calls; inactive means mostly above about 0.92. The list shows a part of the results.

Experiment: chemical genetic growth profiling, strain panel (AID 1159580);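 further: tested at 20 µM; growth read once vehicle control cultures reached saturation at 30 °C; 1 = growth at the plate median or of vehicle wells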
Details: S. cerevisiae deletion strains, growth OD

Measured: normalized growth

COC(=O)C(N)CS (stereo unspecified)
inactive: locus YAL013W, strain DEP1, stronger effect = lower value 0.991 | locus YAL021C, strain ccr4, stronger effect = lower value 0.93 | locus YAL026C, strain drs2, stronger effect = lower value 0.967 | locus YAL030W, strain snc1, stronger effect = lower value 0.993 | locus YBL061C, strain skt5, stronger effect = lower value 0.998 | locus YBR009C, strain hhf1, stronger effect = lower value 0.958 | locus YBR021W, strain FUR4, stronger effect = lower value 0.994 | locus YBR023C, strain chs3, stronger effect = lower value 1.02 | locus YBR171W, strain sec66, stronger effect = lower value 0.984 | locus YBR229C, strain ROT2, stronger effect = lower value 0.992 | locus YBR231C, strain swc5, stronger effect = lower value 0.974 | locus YBR279W, strain paf1, stronger effect = lower value 1.01 | locus YCL011C, strain gbp2, stronger effect = lower value 0.996 | locus YCL016C, strain dcc1, stronger effect = lower value 1.04 | locus YCL029C, strain bik1, stronger effect = lower value 0.964 | locus YCL069W, strain vba3, stronger effect = lower value 0.954 | locus YCR088W, strain abp1, stronger effect = lower value 0.982 | locus YDL005C, strain med2, stronger effect = lower value 1 | locus YDL035C, strain GPR1, stronger effect = lower value 0.978 | locus YDL040C, strain nat1, stronger effect = lower value 0.99 | locus YDL074C, strain BRE1, stronger effect = lower value 0.98 | locus YDL101C, strain DUN1, stronger effect = lower value 0.984 | locus YDL134C, strain PPH21, stronger effect = lower value 0.977 | locus YDL185W, strain tfp1, stronger effect = lower value 0.966 | locus YDL192W, strain arf1, stronger effect = lower value 0.975 | locus YDR001C, strain nth1, stronger effect = lower value 0.984 | locus YDR069C, strain doa4, stronger effect = lower value 0.959 | locus YDR101C, strain arx1, stronger effect = lower value 0.985 | locus YDR137W, strain rgp1, stronger effect = lower value 0.924 | locus YDR150W, strain NUM1, stronger effect = lower value 0.996 | locus YDR159W, strain sac3, stronger effect = lower value 0.929 | locus YDR162C, strain NBP2, stronger effect = lower value 0.985 | locus YDR195W, strain ref2 1.03 | locus YDR297W, strain sur2, stronger effect = lower value 0.98 | locus YDR318W, strain mcm21, stronger effect = lower value 0.93 | locus YDR334W, strain swr1, stronger effect = lower value 0.959 | locus YDR335W, strain msn5, stronger effect = lower value 0.995 | locus YDR388W, stronger effect = lower value 0.951 | locus YDR392W, strain spt3, stronger effect = lower value 0.806 | locus YDR502C, strain sam2, stronger effect = lower value 0.98 | locus YEL003W, strain gim4, stronger effect = lower value 0.966 | locus YEL037C, strain rad23, stronger effect = lower value 0.978 | locus YEL061C, strain CIN8 (second series), stronger effect = lower value 0.966 | locus YEL061C, strain CIN8, stronger effect = lower value 0.997 | locus YER015W, strain faa2, stronger effect = lower value 0.997 | locus YER016W, strain bim1, stronger effect = lower value 0.997 | locus YER110C, stronger effect = lower value 0.991 | locus YER111C, strain swi4, stronger effect = lower value 1.03 | locus YER155C, strain BEM2 (second series), stronger effect = lower value 0.886 | locus YER155C, strain BEM2, stronger effect = lower value 1 | locus YER167W, strain BCK2, stronger effect = lower value 0.971 | locus YFR010W, strain ubp6, stronger effect = lower value 0.94 | locus YGL078C, strain dbp3, stronger effect = lower value 0.988 | locus YGL086W, strain mad1, stronger effect = lower value 0.976 | locus YGL167C, strain pmr1, stronger effect = lower value 0.977 | locus YGL173C, strain kem1, stronger effect = lower value 0.938 | locus YGL227W, strain vid30, stronger effect = lower value 0.971 | locus YGL240W, strain doc1, stronger effect = lower value 0.941 | locus YGL248W, strain PDE1, stronger effect = lower value 0.959 | locus YGL253W, strain hxk2, stronger effect = lower value 0.976 | locus YGR078C, strain PAC10, stronger effect = lower value 0.976 | locus YGR135W, strain pre9, stronger effect = lower value 0.947 | locus YGR229C, strain SMI1, stronger effect = lower value 0.949 | locus YGR252W, strain gcn5, stronger effect = lower value 0.883 | locus YHR013C, strain ard1, stronger effect = lower value 0.938 | locus YHR027C, strain rpn1, stronger effect = lower value 0.97 | locus YHR030C, strain SLT2, stronger effect = lower value 0.99 and 1.05 | locus YHR079C, strain IRE1 (second series), stronger effect = lower value 0.964 | locus YHR079C, strain IRE1, stronger effect = lower value 1.04 | locus YHR094C, strain hxt1, stronger effect = lower value 0.991 | locus YHR129C, strain ARP1, stronger effect = lower value 0.992 | locus YHR142W, strain chs7, stronger effect = lower value 1 | locus YHR200W, strain rpn10, stronger effect = lower value 0.973 | locus YIL066C, strain RNR3, stronger effect = lower value 0.975 | locus YIL073C, strain SPO22, stronger effect = lower value 0.903 | locus YIL125W, strain kgd1, stronger effect = lower value 0.991 | locus YIR030C, strain dcg1, stronger effect = lower value 0.984 | locus YJL092W, strain hpr5, stronger effect = lower value 0.995 | locus YJL095W, strain BCK1 (second series), stronger effect = lower value 0.995 | locus YJL095W, strain BCK1, stronger effect = lower value 0.929 and 1.04 | locus YJL115W, strain asf1, stronger effect = lower value 0.977 | locus YJL129C, strain trk1, stronger effect = lower value 1.01 | locus YJL134W, strain LCB3, stronger effect = lower value 0.996 | locus YJL154C, strain vps35, stronger effect = lower value 0.97 | locus YJL164C, strain tpk1, stronger effect = lower value 0.965 | locus YJL166W, strain qcr8, stronger effect = lower value 0.961 | locus YJL168C, strain set2, stronger effect = lower value 0.979 | locus YJL187C, strain SWE1 (second series), stronger effect = lower value 0.972 | locus YJL187C, strain SWE1, stronger effect = lower value 0.998 | locus YJR043C, strain POL32, stronger effect = lower value 0.977 | locus YJR066W, strain TOR1, stronger effect = lower value 0.998
